Compound activity deposited in PubChem by National Center for Advancing Translational Sciences (NCATS).
VDR inh = vitamin D3 receptor (human) inhibition; P11473; VDR-SRC2-3 peptide fluorescence polarization, 2 h; Potency, µM, inactives show max response, negative = inhibition, usual class: inhibitors; 400,000 tested, 0.93% active; also: potency is read from the fitted curve at half-maximal effect; % is scaled to controls: 0 for no effect and ±100 for the full control effect
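Reagent solutions, kept cold and dark, are dispensed first; compounds are then pinned in at 23 nl, plates briefly spun, and incubated 2 h at ambient temperature. Inhibition of VDR–SRC2-3 peptide binding is read by fluorescence polarization.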
MBNL1-CUG inh = inhibitors of human MBNL1 binding to CUG repeat RNA | Q9NR56 | TR-FRET MBNL1-His/biotin-(CUG)12 binding, 665/545 ratio | Potency, µM (doses to about 57.5 µM), inactives show at the highest dose activity change, negative = inhibition, most hits filed as inhibitors | 280,000 tested, 0.036% active | AID 2675; active = well fitted inhibition curve with a large enough effect in the signal ratio, with a control signal flat, not every such curve was filed as active; inconclusive = small, poorly fitted or top-dose-only effect, or effect the other way, or a change in a side signal; inactive = no such curve, though single readings can be large or run the other way; the % refers to the signal ratio; also: potency is read from the fitted curve at half-maximal effect; % is scaled to controls: 0 for no effect and ±100 for the full control effect
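MBNL1-His + Biotin-(CUG)12, cpd titration 92 nM–58 uM; Tb anti-His Ab 0.055 ng/ul, SA-XL665 5 nM (final); 60 min RT; ratiometric 665/545 nm, Ex 340 nm; normalized to buffer and full-complex controls.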
KCNH2 WT inh = KCNH2 (human, wildtype) channel inhibition | U2OS, BacMam KCNH2, thallium flux FluxOr; stronger effect = lower value | activity change, % at 1.84 µM | Q12809 | AID 720551 | 340,000 tested, 0.37% active;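 active = maximum activity change below -70%; inconclusive = maximum activity change between -70% and -50%; inactive = maximum activity change above -50%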; also: % is scaled to controls: 0 for no effect and ±100 for the full control effect
Target sequence (Q12809 whole entry, looked up): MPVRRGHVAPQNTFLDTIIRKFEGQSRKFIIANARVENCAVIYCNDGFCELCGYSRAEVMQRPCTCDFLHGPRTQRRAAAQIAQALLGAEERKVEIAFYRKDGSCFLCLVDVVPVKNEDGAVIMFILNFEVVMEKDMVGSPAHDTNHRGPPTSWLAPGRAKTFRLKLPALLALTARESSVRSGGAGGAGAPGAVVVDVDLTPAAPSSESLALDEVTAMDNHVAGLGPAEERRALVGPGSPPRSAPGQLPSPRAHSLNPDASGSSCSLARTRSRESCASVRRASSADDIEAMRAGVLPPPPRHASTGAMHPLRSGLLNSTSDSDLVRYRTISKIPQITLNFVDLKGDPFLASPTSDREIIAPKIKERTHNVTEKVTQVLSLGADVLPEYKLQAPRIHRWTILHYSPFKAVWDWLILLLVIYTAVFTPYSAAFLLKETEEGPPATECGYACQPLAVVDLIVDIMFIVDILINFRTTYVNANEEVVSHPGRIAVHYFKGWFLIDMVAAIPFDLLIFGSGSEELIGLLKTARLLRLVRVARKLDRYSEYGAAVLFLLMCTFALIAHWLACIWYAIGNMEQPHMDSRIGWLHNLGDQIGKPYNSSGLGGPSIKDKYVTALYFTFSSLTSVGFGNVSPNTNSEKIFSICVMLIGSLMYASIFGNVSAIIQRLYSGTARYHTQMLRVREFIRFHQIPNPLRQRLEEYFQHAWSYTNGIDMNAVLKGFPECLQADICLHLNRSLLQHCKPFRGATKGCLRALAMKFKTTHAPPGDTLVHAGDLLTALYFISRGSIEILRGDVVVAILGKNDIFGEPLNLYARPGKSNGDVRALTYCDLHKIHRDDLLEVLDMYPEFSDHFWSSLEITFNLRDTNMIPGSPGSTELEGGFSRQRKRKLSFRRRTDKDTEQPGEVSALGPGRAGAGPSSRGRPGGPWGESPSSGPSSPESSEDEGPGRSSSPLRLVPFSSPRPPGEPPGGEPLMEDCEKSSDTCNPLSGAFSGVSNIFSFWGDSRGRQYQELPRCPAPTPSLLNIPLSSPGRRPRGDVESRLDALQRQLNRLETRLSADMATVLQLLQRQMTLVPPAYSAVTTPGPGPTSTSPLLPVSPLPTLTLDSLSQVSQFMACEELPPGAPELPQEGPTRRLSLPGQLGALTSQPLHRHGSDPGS
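U2OS cells were transduced with wild-type KCNH2 virus (2.03 x 10^8 / mL) for 4 h at room temperature, then cultured overnight at 37 C. Thallium flux was read with FluxOr dye. Rate constants were normalized to DMSO controls.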
CBFb-RUNX1 inh = inhibitors of human CBF-beta and RUNX1 interaction; Q01196+Q13951; AlphaScreen CBFb-His/RUNX1-biotin binding, biochemical; Potency, µM (highest dose often 59.8 µM), for inactives: at the top dose activity, negative = inhibition, actives largely listed as inhibitors; 230,000 tested, under 10 active; AID 1477; also: % of control where 0% means no effect
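His-tagged CBF-beta and biotinylated RUNX1 (30 nM each) were premixed 20 min at room temperature, exposed to compound for 15 min, then given nickel-chelate and streptavidin AlphaScreen beads (50 ng each). After 90 min, AlphaScreen signal was read.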
KCNH2 3.1 block = KCNH2 3.1 (human) potassium channel inhibition. U2OS KCNH2 3.1, thallium flux FluxOr; stronger effect = lower value. activity change, % (tested at about 1.8 µM). 340,000 tested, 0.95% active. AID 720553;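 active = maximum activity change below -70%; inconclusive = maximum activity change from -70% to -50%; inactive = maximum activity change above -50%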;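 also: thallium influx rate constant from kinetic fluorescence after stimulation buffer; % is scaled to controls: 0 for no effect and ±100 for the full control effect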
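Thallium flux read-out: FluxOr dye with Red40 quencher in HBSS/HEPES, 45 min at RT. Rate constants from kinetic reads were normalized to positive and negative DMSO controls. Cells: U2OS virally expressing the 3.1 isoform.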
PLK1 PBD block = inhibitors of human PLK1 polo-box domain binding | Potency, µM, without a hit: max response, negative = inhibition, most hits filed as inhibitors | P53350 | 360,000 tested, 2.8% active | Plk1 PBD binding of FITC phosphopeptide, fluorescence polarization; also: potency is read from the fitted curve at half-maximal effect; series mostly up to about 57 µM; % is scaled to controls: 0 for no effect and ±100 for the full control effect; nearly all actives have a fitted effect of over 65% in size
* marks the source's active call; other numbers are inactive results; i = inactive; u = inconclusive; x = not tested or not shown; [ ] = another dose, or the depositor's remark. Shown are actives, neighbours in structure and some others; about 3.8% of the full set was active somewhere. Unless noted, calls follow the shape of the dose curve; as a rule, active = well fitted curve in the direction sought with a large enough effect; inconclusive = small, poorly fitted or top-dose-only effect, or another doubt; inactive = no such curve, though single readings can be large; an effect the other way counts as inactive or inconclusive.

SMILES	VDR inh	MBNL1-CUG inh	KCNH2 WT inh	CBFb-RUNX1 inh	KCNH2 3.1 block	PLK1 PBD block
COc1cc(/C=N/NC(=O)c2cccc([N+](=O)[O-])c2)ccc1OCc1ccccc1	6%	-6%	6	-1%	-2	-3%
Cc1c(Cl)c(C(=O)NNC(=S)NCc2ccco2)nn1C	16%	20%	-1	6%	-26	-22%
O=C(c1cc(-c2ccc(F)cc2)nc2ccccc12)N1CCC1	-3%	x	3	x	-6	2%
CC[n+]1c(/C=C/C=C2/N(C)c3ccccc3C2(C)C)sc2ccccc21	35µM*	x	x	x	x	x
CC1(C)Cc2c(cnn2-c2ccc(F)cc2)C(NC(=O)CCN2CCCC2=O)C1 (stereo unspecified)	u	4%	-8	x	14	3.4µM*
CCC(C)(C)c1ccc(CC(C)CN2C[C@@H](C)O[C@@H](C)C2)cc1 (stereo partly specified)	-7%	x	x	x	x	x
O=C(C1CCN(S(=O)(=O)Cc2ccccc2)CC1)N1CCN(c2ccccc2)CC1	7%	x	x	x	x	x
Cc1ccc(NC(=S)Nc2ccc3[nH]c(=O)[nH]c3c2)cc1	u	-2%	-13	6%	-26	19µM*
COc1ccc(C(=O)C=Cc2ccc(OCc3ccccc3)c(OC)c2)cc1OC	x	x	-11	x	-72*	-9%
Cc1ccccc1NC1=NS(=O)(=O)c2ccccc21	2%	-3%	-285*	1%	1	-1%
COC(=O)c1sc(NC(=O)c2ccc(Cn3cc(Cl)cn3)o2)c(C#N)c1C	u	7%	-2	-4%	6	3µM*
Clc1ccc(-c2nn3c(-c4cc(-c5ccccc5)n[nH]4)nnc3s2)cc1	-8%	x	x	x	x	x
Cc1ccc(CN2CCc3nc(N4CCN(C)CC4)ncc3C2)s1	4%	x	x	x	x	x
CC(C)(C)c1ccc(C(=O)/C(C#N)=C/c2cccs2)cc1	-13%	6%	5	-5%	10	7.5µM*
CCOc1ccc(C(=O)N2CCN(c3cccc(C)c3C)CC2)cc1	-27%	10%	10	6%	-74*	-3%
CCOC(=O)c1c(N)ssc1=S	-26%	-5%	-1	3%	8	6.7µM*
Cc1ccc(C2CC(=O)n3nc(-c4cccc(C)c4)nc3S2)cc1 (stereo unspecified)	7%	x	x	x	x	x
CC(=O)OCC(=O)[C@@]1(O)CCC2C3C[C@H](C)C4=CC(=O)C=CC4(C)C3C(O)CC21C (stereo partly specified)	-17%	x	x	-9%	x	x
CC(C)C[C@H](NC(=O)[C@H](CO)NC(=O)CNC(=O)[C@H](CCCCN)NC(=O)[C@H](CCCN=C(N)N)NC(=O)[C@H](C)NC(=O)[C@H](Cc1ccccc1)NC(=O)[C@@H](N)CCCN=C(N)N)C(=O)N[C@@H](CCCN=C(N)N)C(=O)N[C@@H](CCC(N)=O)C(=O)N[C@@H](CCCCN)C(=O)N[C@@H](CC(N)=O)C(=O)N[C@H](C(=O)O)C(C)C	5%	x	x	7%	x	x
CC(NC(=O)COC(=O)Cc1ccc(Cl)cc1)c1ccccc1 (stereo unspecified)	-11%	x	0	x	15	-11%
CCOc1ccc(CNC(=O)Cn2ccc3cc(S(=O)(=O)N4CCCCCC4)ccc32)cc1	-10%	8%	6	x	11	3%
Cc1ccc(S(=O)(=O)N2[C@@H](c3ccc(F)cc3)C(C(=O)O)=CC[C@H]2c2ccc(C(C)C)cc2)cc1	-13%	x	17	x	-8	u
COc1ccc(CNS(=O)(=O)c2ccc3c(c2)C(C)(C)C(=O)N3C)cc1OC	15%	x	x	x	x	x
Cc1cccc(Nc2ncnc3c2cnn3Cc2ccccc2)c1	-12%	0%	x	-3%	0	24µM*
O=S(=O)(NCCNS(=O)(=O)c1cccs1)c1cccs1	12%	3%	7	0%	-24	-2%
SMILES	VDR inh	MBNL1-CUG inh	KCNH2 WT inh	CBFb-RUNX1 inh	KCNH2 3.1 block	PLK1 PBD block
N#CC1(NC(=O)COC(=O)c2ncc(Cl)c(Cl)c2Cl)CCCCC1	-18%	x	-2	x	-73*	-8%
O=C(O)c1ccc2c(c1)C(=O)N([C@H](Cc1ccc(Cl)cc1)C(=O)O)C2=O	x	x	x	4%	x	x
COc1ccc(Cn2ccc3nc(C)c(C(=O)N4CCN(c5ccccc5OC)CC4)cc3c2=O)cc1	8%	x	x	x	x	x
Cc1ccc(S(=O)(=O)c2cn(CC(=O)Nc3ccc4c(c3)OCO4)c3ccc(F)cc3c2=O)cc1	-20%	x	x	x	x	x
Oc1c(Br)cc(C2N=C(c3ccccc3)NO2)cc1Br (stereo unspecified)	-7%	-5%	-5	-2%	5	12µM*
CN(C)C(=S)c1ccccc1	u	-2%	0	6%	2	21µM*
COc1ccc2c(c1)C(=O)[C@H](OC(=O)N[C@H]1CCCc3ccccc31)[C@@H](c1ccc(OC)c(Br)c1)O2	6%	x	x	-10%	x	x
CC(C)(C)C(=O)NCCn1ccc2ccccc21	4%	-7%	1	8%	-4	5%
O=C(O)c1ccc2c(c1)C(=O)N([C@H](Cc1ccc3ccccc3c1)C(=O)O)C2=O	x	x	x	-6%	x	x
Cc1ccc(-n2nnnc2CNC(=O)C(C)(C)C)cc1C	21%	x	x	x	x	x
O=C(COc1ccc(F)cc1)Nc1ccc2nc(SCC(=O)N3CCOCC3)sc2c1	7%	x	x	x	x	x
CN(C)C(=O)CCc1ccc2c3c([nH]c2c1)[C@]1(CCc2ccccc2)[C@@H](C(=O)N2CCCCC2)C[C@H](CC(=O)NCc2cccc(C(F)(F)F)c2)C(=O)N1CC3	u	x	-12	x	1	27µM*
Cc1ccc(OCc2nc(-c3ccc(C(=O)N4CCN(c5cccc(C(F)(F)F)c5)CC4)cc3)oc2C)cc1	2%	x	x	x	x	x
CSc1nc(SCC(=O)O)c2sc3nc(-c4ccccc4)c4c(c3c2n1)CCC4	-12%	5%	-15	-6%	2	12µM*
Cc1nnsc1Sc1ccccc1	-14%	-5%	i	0%	-3	12µM*
O=C(NCc1ccc(F)cc1)C1CCN(S(=O)(=O)N2CCCC2)CC1	u	-6%	x	5%	5	12µM*
Cc1cccc(NC(=O)c2oc3ccc(S(=O)(=O)N(C)C4CCCCC4)cc3c2C)c1C	-12%	x	x	x	x	x
NC(=O)c1ccc(NC(=O)COC(=O)CCC(=O)c2ccc(Cl)cc2)cc1	-12%	x	x	6%	-15	24µM*
COc1cccc(OC)c1NC(=O)c1nc2c(nnn2Cc2ccccc2Cl)c(=O)[nH]1	-28%	-8%	-21	-21%	-5	0%
Cc1c(CCC(=O)O)c(=O)oc2cc3occ(-c4ccc(Cl)cc4)c3cc12	-29%	-4%	3	x	12	u
